Source: the supplement of paper PMC7366291
Counter-ions that a name gives are not always drawn. ± gives the standard deviation.

The compounds below were run on Danio rerio Tg(wt1b:EGFP) embryo, pronephros (assay: glomerular separation, fold change vs DMSO control; higher = glomeruli further apart (abnormal)). Settings: 25 µM; exposure: 24-48 hpf.
How it was run: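 Dechorionated Tg(wt1b:EGFP) zebrafish embryos were incubated at 28.5°C from 24 to 48 hpf with 25 μM compound in HEPES-buffered E3 containing 0.5% DMSO and 0.003% PTU. Distances and angles between 16 manually set points on maximum projections of dorsal pronephros images were measured in Fiji, with values over 2 SD from the feature mean excluded. Each feature is a fold change relative to the mean of same-day DMSO-treated embryos.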

Compound	glomerular separation
C[C@]12C=CC(=O)C=C1CC[C@H]1[C@@H]3C[C@@H](O)[C@](O)(C(=O)CO)[C@@]3(C)C[C@H](O)[C@@]12F [Triamcinolone]	1.19 ± 0.58
O=C(Nc1ccc([N+](=O)[O-])cc1Cl)c1cc(Cl)ccc1O [Niclosamide]	1.53 ± 0.67
CC[C@]12CCCN3CCc4c(n(c5ccccc45)C(=O)C1)[C@@H]32 [Eburnamonine (-)]	1.19 ± 0.41
CCOC(=O)C1=C(C)NC(C)=C(C(=O)OC)C1c1cccc([N+](=O)[O-])c1 (stereo unspecified) [Nitrendipine]	5.49 ± 1
Clc1ccc2nsnc2c1NC1=NCCN1 [Tizanidine hydrochloride]	1.02 ± 0.43
CCCCC(CC)CN1CN(CC(CC)CCCC)CC(C)(N)C1 (stereo unspecified) [Hexetidine]	1.05 ± 0.29
CCN(CC)C(=O)C1(c2ccccc2)CC1CN (stereo unspecified) [Milnacipran hydrochloride]	0.724 ± 0.23
N=C(N)c1ccc(OCCCCCOc2ccc(C(=N)N)cc2)cc1 [Pentamidine isethionate]	0.801 ± 0.21
C#CCN[C@@H]1CCc2ccccc21 [Rasagiline]	1.13 ± 0.38
CC(C)(C(=O)c1cccnc1)c1cccnc1 [Metyrapone]	0.85 ± 0.27
CCOC(=O)[C@H](CCc1ccccc1)N[C@H]1CCc2ccccc2N(CC(=O)O)C1=O [Benazepril hydrochloride]	0.73 ± 0.18
CO[C@@]1(NC(=O)CSCC#N)C(=O)N2C(C(=O)O)=C(CSc3nnnn3C)CS[C@@H]21 [Cefmetazole sodium salt]	0.79 ± 0.16
CNC(=C[N+](=O)[O-])NCCSCc1ccc(CN(C)C)o1 [Ranitidine hydrochloride]	0.923 ± 0.34
COc1ccc2[nH]c([S+]([O-])Cc3ncc(C)c(OC)c3C)nc2c1 (stereo unspecified) [Omeprazole]	1.15 ± 0.38
CCCC(CCC)C(=O)O [Valproic acid]	1.62 ± 0.94
Cc1cccc(C)c1NC(=O)C1CCCCN1C (stereo unspecified) [Mepivacaine hydrochloride]	0.751 ± 0.32
CC1CC(OC(=O)c2ccccc2O)CC(C)(C)C1 (stereo unspecified) [Homosalate]	0.865 ± 0.19
CNCCC=C1c2ccccc2C=Cc2ccccc21 [Norcyclobenzaprine]	1.12 ± 0.86

Compound	glomerular separation
NCCCC(O)(P(=O)(O)O)P(=O)(O)O [Alendronate sodium]	0.796 ± 0.25
C#C[C@]1(O)CC[C@H]2[C@@H]3CCC4=CC(=O)CC[C@@H]4[C@H]3CC[C@@]21CC [Norgestrel-(-)-D]	0.798 ± 0.23
O=C1NCCN1c1ncc([N+](=O)[O-])s1 [Niridazole]	1.24 ± 0.57
CN(C)CC/C=C1/c2ccccc2Sc2ccc(Cl)cc21 [Chlorprothixene hydrochloride]	0.89 ± 0.23
COC(=O)Nc1nc2ccc(SC(C)C)cc2[nH]1 [Methiazole]	3.98 ± 1.2
CCCNC(C)(C)COC(=O)c1ccccc1 [Meprylcaine hydrochloride]	1.08 ± 0.26
CC(=O)c1ccc2c(c1)N(CCCN1CCC(CCO)CC1)c1ccccc1S2 [Piperacetazine]	0.868 ± 0.28
COc1cc(NS(=O)(=O)c2ccc(N)cc2)ncn1 [Sulfamonomethoxine]	0.898 ± 0.44
C(=C\c1ccccc1)/CN1CCN(C(c2ccccc2)c2ccccc2)CC1 [Cinnarizine]	1.15 ± 0.31
OC(Cn1cncn1)(Cn1cncn1)c1ccc(F)cc1F [Fluconazole]	1.11 ± 0.31
COc1cc(C(=O)N2CCOCC2)cc(OC)c1OC [Trimetozine]	1.03 ± 0.47
CCC[C@@H]1C[C@@H](C(=O)N[C@@H]([C@H]2O[C@H](SC)[C@H](O)[C@@H](O)[C@H]2O)[C@@H](C)O)N(C)C1 [Lincomycin hydrochloride]	0.865 ± 0.33
CC/C(=C(\c1ccccc1)c1ccc(OCCN(C)C)cc1)c1ccccc1 [Tamoxifen citrate]	0.968 ± 0.33
COCCCC/C(=N\OCCN)c1ccc(C(F)(F)F)cc1 [Fluvoxamine maleate]	1.05 ± 0.39
NCc1ccc(S(N)(=O)=O)cc1 [Mafenide hydrochloride]	0.887 ± 0.27
CN[C@@H]1[C@H](O)[C@H](NC)[C@H]2O[C@@]3(O)C(=O)C[C@@H](C)O[C@H]3O[C@@H]2[C@H]1O [Spectinomycin dihydrochloride]	0.786 ± 0.48
Nc1ccn([C@@H]2O[C@H](CO)[C@@H](O)[C@@H]2O)c(=O)n1 [Cytarabine]	0.773 ± 0.16
C[C@]12C=CC(=O)C=C1CC[C@@H]1[C@@H]2C(=O)C[C@@]2(C)[C@H]1CC[C@]2(O)C(=O)CO [Prednisone]	1.19 ± 0.48
